Screening data as filed in PubChem.
Shown are actives, neighbours in structure and some others; about 10% of the full set was active somewhere.
MmCpn inh: Inhibitors of TCP-1 ring complex (TRiC) of Methanococcus maripaludis (MmCpn): qHTS | Potency, µM (doses to about 76.9 µM), without a hit: at the top dose activity, negative = inhibition, hits mostly inhibitors | 330,000 compounds, 0.031% hits | purified Mm-Cpn ATPase, ADP Transcreener TR-FRET | AID 504842, 2011; also: potency is read from the fitted curve at half-maximal effect; nearly all actives have a fitted effect of over 80% in size
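TR-FRET (320 nm excitation; 590 and 665 nm emission) reports ADP made from 10 uM ATP by 25 nM enzyme; compounds were preincubated 10 min, reaction run 30 min, both at 37°C.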
PLK1 PBD block: qHTS for Inhibitors of PLK1-PDB (polo-like kinase 1 - polo-box domain): Primary Screen. Plk1 PBD binding of FITC phosphopeptide, fluorescence polarization. AID 720504, 2013. Potency, µM, inactives show max response, negative = inhibition, most hits filed as inhibitors. 360,000 compounds, 2.8% hits. Serine/threonine-protein kinase PLK1 (Homo sapiens), P53350; also: potency is read from the fitted curve at half-maximal effect; series mostly up to about 57 µM; nearly all actives have a fitted effect of over 65% in size
VDR inh: Inhibitors of the vitamin D receptor (VDR): qHTS; Vitamin D3 receptor (Homo sapiens), P11473; VDR-SRC2-3 peptide fluorescence polarization, 2 h; Potency, µM, without a hit: max response, negative = inhibition, actives largely listed as inhibitors; 400,000 compounds, 0.93% hits; also: potency is read from the fitted curve at half-maximal effect
Target sequence (P11473 whole entry, looked up): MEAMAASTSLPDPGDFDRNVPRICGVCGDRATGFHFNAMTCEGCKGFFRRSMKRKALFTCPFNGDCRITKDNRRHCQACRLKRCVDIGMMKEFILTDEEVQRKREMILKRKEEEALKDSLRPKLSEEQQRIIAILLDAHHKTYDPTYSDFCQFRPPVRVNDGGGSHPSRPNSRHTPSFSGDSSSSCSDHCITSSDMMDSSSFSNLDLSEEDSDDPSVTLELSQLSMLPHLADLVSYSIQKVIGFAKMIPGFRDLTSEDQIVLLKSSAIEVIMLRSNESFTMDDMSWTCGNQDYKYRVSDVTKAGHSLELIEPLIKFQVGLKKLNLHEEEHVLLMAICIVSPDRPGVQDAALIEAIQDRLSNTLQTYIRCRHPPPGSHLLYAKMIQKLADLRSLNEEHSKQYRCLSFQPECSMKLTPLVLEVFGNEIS
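Compounds are added to VDR with labelled SRC2-3 coactivator peptide and held 2 h at room temperature. Inhibition of the VDR–peptide interaction is then read as a change in fluorescence polarization.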
CCT modulator: High-Throughput Screening for Modulators of Cytosolic Chaperonin Activity; purified chaperonin ATPase assay, HTRF ADP detection, 30 min; activity change, % (concentration not given with the values), hits read low; 360,000 compounds, 0.3% hits; AID 651819, 2012; in the data active = activity change below about -30%
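We incubate TRiC, 40 or 20 nM final, with library compounds at 76 uM and 10 uM ATP for 30 min at 37 °C. ADP formed is detected with Transcreener HTRF reagents after 30 min at room temperature.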
Sfp inh: qHTS Assay for Inhibitors of Bacillus subtilis Sfp phosphopantetheinyl transferase (PPTase); 4'-phosphopantetheinyl transferase ffp (Bacillus subtilis), Q9F4F7; Potency, µM, for the others: largest response in the series, negative = inhibition, usual class: inhibitors; 310,000 compounds, 3.5% hits; AID 1490, 2009; Biochemical Sfp PPTase activity, qHTS;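 also: the enzyme is Sfp with the accession as filed and its product quenches rhodamine fluorescence; potency is read from the fitted curve at half-maximal effect; 0% = enzyme reaction without inhibitor and -100% = no enzyme wells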
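Sfp 15 nM + cpd, 15 min RT; start w/ rhodamine-CoA 5 uM, BHQ-2-YbbR 12.5 uM (final); 50 mM Hepes pH 7.6, 10 mM MgCl2, 0.01% NP-40, 0.01% BSA; read 525/598 nm at 0 and 30 min.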
G9a block: qHTS Assay for Inhibitors of Histone Lysine Methyltransferase G9a | Histone-lysine N-methyltransferase EHMT2 (Homo sapiens), Q96KQ7 | G9a H3K9 monomethylation, AlphaScreen, 2 h | Potency, µM (highest dose often 102 µM), inactives show top-dose activity, negative = inhibition, hits mostly inhibitors | 350,000 compounds, 8.8% hits; also: potency is read from the fitted curve at half-maximal effect; nearly all actives have a fitted effect of over 75% in size
Target sequence (Q96KQ7 913-1193 limits assumed): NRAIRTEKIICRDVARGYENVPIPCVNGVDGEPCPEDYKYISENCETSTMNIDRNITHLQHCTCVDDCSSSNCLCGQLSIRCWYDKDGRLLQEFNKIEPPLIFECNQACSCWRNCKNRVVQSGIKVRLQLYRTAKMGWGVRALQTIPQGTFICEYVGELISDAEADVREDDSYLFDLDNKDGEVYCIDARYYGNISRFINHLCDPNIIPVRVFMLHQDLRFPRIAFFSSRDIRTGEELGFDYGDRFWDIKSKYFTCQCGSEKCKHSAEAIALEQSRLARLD
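AlphaScreen read-out: biotin-H3K9 peptide (500 nM) methylation by 20 nM enzyme with 20 uM SAM, 2 h at room temperature after 15 min compound preincubation; anti-monomethyl H3K9 antibody plus donor/acceptor beads, 10 min dark.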
* = called active by the depositor; u = inconclusive; x = no result given; [ ] = another dose, or the depositor's remark. Unless noted, calls follow the shape of the dose curve; as a rule, active = well fitted curve in the direction sought with a large enough effect; inconclusive = small, poorly fitted or top-dose-only effect, or another doubt; inactive = no such curve, though single readings can be large; an effect the other way counts as inactive or inconclusive. Unless noted, % is scaled to controls: 0 for no effect and ±100 for the full control effect.

SMILES	MmCpn inh	PLK1 PBD block	VDR inh	CCT modulator	Sfp inh	G9a block
O=C(Nc1cccc(Cl)c1)C1CCN(S(=O)(=O)Cc2ccccc2)CC1	x	x	-1%	x	x	-9%[59 µM]
CCOC(=O)c1cc2c(C)n(-c3ccc(C)cc3)c(C)c2ccc1=O	-8%	-13%	7%	-2	-75%	x
O=C(O)c1cc(-c2ccccc2)c(N2CCOCC2)s1	0%	-20%	-2%	3	17%	79µM*
NS(=O)(=O)c1ccc(NC(=S)Nc2ccc(S(=O)(=O)N3CCCC3)cc2)cc1	4%	u	11%	0	50µM*	u
CN(C)C(=O)c1ccc(-c2ccc3ncnc(N4CCOCC4)c3c2)cc1	x	x	2%	x	6%	-19%[0.501 µM]
COc1ccccc1NS(=O)(=O)c1ccc(NC(C)=O)cc1	0%	-4%	-9%	1	-3%	-1%[59 µM]
Cc1cccc(CC(=O)N2CCN(C(=O)c3ccco3)CC2)c1	-17%	2%	12%	0	27%	-3%
C=C(C)CN=c1scc(C)n1/N=C/c1ccco1	0%	-7%	10%	0	-10%	-4%[59 µM]
Cc1nc(SCC(=O)NCCc2ccccc2)n[nH]1	-6%	3.8µM*	-5%	-1	6%	-3%
CCOC(=O)c1oc2ccc(CNCCO)c(Cl)c2c1C	0%	-10%	-16%	-4	9%	9%
Cc1ccc(NC(=O)c2ccc(-c3ccccc3)s2)cc1	x	x	1%	x	x	3%[59 µM]
O=c1cc(CN2CCc3ccccc32)c2ccc(O)cc2o1	2%	-15%	13%	1	2%	45µM*
O=C(CCCOc1ccc(Cl)cc1Cl)N/N=C/c1cccc([N+](=O)[O-])c1	0%	27µM*	-1%	-1	-8%	-6%[59 µM]
COc1ccc2c(c1)CC(NC(=O)Nc1cc(Cl)ccc1OC)CO2 (configuration not stated)	x	x	21%	x	x	-14%[59 µM]
COc1cc(C2c3c(oc4ccc(F)cc4c3=O)C(=O)N2c2nc(C)c(C)s2)cc(OC)c1OC (configuration not stated)	x	x	12%	x	x	25%[59 µM]
Cn1c(=O)oc2cc(S(=O)(=O)N3CCCC(C(=O)N4CC=C(c5ccccc5)CC4)C3)ccc21 (configuration not stated)	1%	x	x	x	20%	50µM*
Cc1ccc(C)c(NC(=O)C2CCN(S(=O)(=O)c3c(C)noc3/C=C/c3cccs3)CC2)c1	x	x	-22%	x	x	u
CC1=NN(c2ccccc2)C(=O)C1C(=S)SC1CC(=O)NC1=O (configuration not stated)	x	11µM*	x	2	x	x
S=C(NCCN1CCOCC1)Nc1ccc(Cl)cc1	0%	2%	-2%	0	6%	-1%[59 µM]
Cc1cc(Br)cc(C=Nc2ccc(N3CCOCC3)cc2)c1O	x	0%	-14%	-2	x	x
COc1ccc(C2=CC(c3sccc3C)n3nnnc3N2)cc1 (configuration not stated)	1%	-5%	-6%	2	50µM*	x
COc1ccc2[nH]c3c(c2c1)CCN1C(=O)C(CC(=O)NCc2ccc(OC)c(OC)c2)C[C@H](C(=O)N2CCOCC2)[C@@]31CCC1CCCC1 (some centres not stated)	3%	19µM*	u	2	x	x
CCOc1ccc(N(C(=O)c2ccc(C)cc2)S(=O)(=O)c2ccc3c(c2)n(C)c(=O)n3C)cc1	x	x	-5%	x	x	u
Cn1cc(CN(CCCN2CCOCC2)C(=S)Nc2cccc(Cl)c2)c2ccccc21	2%	-10%	-10%	-6	3%	79µM*
N#CCCn1cc(C(=O)CN2C(=O)C(=O)N(C3CCCC3)C2=O)c2ccccc21	-1%	-12%	-14%	-9	x	50µM*
SMILES	MmCpn inh	PLK1 PBD block	VDR inh	CCT modulator	Sfp inh	G9a block
Cn1cc(C(=O)NCc2ccc(F)cc2)cn1	-1%	24µM*	1%	-22	9%	u
CCOc1ccc(NC(=S)NCCCN2CCN(c3ccc(OC)cc3)CC2)cc1	-3%	2%	-3%	-3	6%	40µM*
CCc1ccccc1NC(=O)CCc1c(C)nc2cc(-c3ccccc3)nn2c1C	x	x	-23%	x	x	4%[59 µM]
Cc1ccc(C)c(Cn2c(=O)n(Cc3ccco3)c(=O)c3oc4ccccc4c32)c1	x	x	-6%	x	x	-23%[59 µM]
Cc1ccc(N2C(=O)/C(=C/c3cccnc3)SC2=S)cc1	-3%	-4%	-10%	-7	2%	10%[59 µM]
Cc1cc(S(=O)(=O)Nc2ccc(O)c(Sc3nc4ccccc4s3)c2)ccc1Cl	x	x	u	x	x	-49%[59 µM]
Cc1cc(C)cc(OCc2cc(=O)n3c4c(sc3n2)CCCC4)c1	x	x	-3%	x	x	-6%[59 µM]
COc1ccc(-c2ccc(CNc3ccc4[nH]c(=O)[nH]c4c3)o2)cc1Cl	x	x	11%	x	x	-11%[59 µM]
COc1ccc(C(=O)Oc2ccc(C(c3c(C)[nH][nH]c3=O)c3c(C)[nH][nH]c3=O)cc2)cc1	x	x	-25%	x	x	-30%[59 µM]
Cc1cc(SCC(=O)N/N=C/c2ccc(O)c(O)c2)c(C)cc1Br	-1%	-14%	0%	-1	u	25µM*
COc1ccc(/C=N/N2CCN(C3c4ccccc4-c4ccccc43)CC2)cc1OC	0%	-10%	-7%	-1	0%	8%[59 µM]
CCOc1cccc(-c2c(C(=O)N/N=C(\C)c3ccccn3)nnn2-c2nonc2N)c1	2%	-4%	-8%	3	32µM*	x
Cc1cc(C)c(C)c(N=Nc2nc3ccccc3n2C)c1C	0%	u	-14%	-3	56µM*	11µM*
COc1ccc(NC(=O)CSc2nc3c(oc4ccccc43)c(=O)n2-c2ccc(C)c(C)c2)cc1	x	x	-2%	x	x	-6%[59 µM]
COc1cccc(NC(=O)Cn2c(=O)n(Cc3ccco3)c(=O)c3cc(OC)c(OC)cc32)c1	x	x	-18%	x	x	6%[59 µM]
Oc1ccc(Br)cc1CNc1nccs1	1%	-10%	-5%	2	9%	15%
O=C(NC(=S)NNC(=O)c1ccc(Cl)cc1Cl)c1cccnc1	0%	-21%	-7%	-1	45µM*	2.2µM*
COC(=O)Cc1n[nH]c(=S)[nH]c1=O	-1%	-5%	-18%	-4	18µM*	0%[59 µM]
OCCNCCOc1ccccc1-c1ccccc1	2%	-6%	-5%	0	2%	10µM*
Cc1ccc(-c2ccc(/C=C3\SC(N4CCOCC4)=NC3=O)o2)cc1	-1%	-20%	-2%	-5	40µM*	32µM*
